Molecules are shown by their SMILES. Screen size: about 220,000 compounds; about 910 (0.41%) were called active.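 The calls were made as follows: active = primary inhibition above the hit cutoff, then over 50% inhibition at one or more dose response concentrations (cut at about 23% in these data, passing the limit was not always enough); inconclusive = conflicting primary data, or primary hits not chosen for dose response; inactive = low primary inhibition, or under 50% at every dose.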 Shown is part of a subset that was picked to be rich in actives. Measured potencies and affinities stand elsewhere.

Sequence of Aminopeptidase N (Plasmodium falciparum (isolate 3D7)) (O96935 whole entry, looked up): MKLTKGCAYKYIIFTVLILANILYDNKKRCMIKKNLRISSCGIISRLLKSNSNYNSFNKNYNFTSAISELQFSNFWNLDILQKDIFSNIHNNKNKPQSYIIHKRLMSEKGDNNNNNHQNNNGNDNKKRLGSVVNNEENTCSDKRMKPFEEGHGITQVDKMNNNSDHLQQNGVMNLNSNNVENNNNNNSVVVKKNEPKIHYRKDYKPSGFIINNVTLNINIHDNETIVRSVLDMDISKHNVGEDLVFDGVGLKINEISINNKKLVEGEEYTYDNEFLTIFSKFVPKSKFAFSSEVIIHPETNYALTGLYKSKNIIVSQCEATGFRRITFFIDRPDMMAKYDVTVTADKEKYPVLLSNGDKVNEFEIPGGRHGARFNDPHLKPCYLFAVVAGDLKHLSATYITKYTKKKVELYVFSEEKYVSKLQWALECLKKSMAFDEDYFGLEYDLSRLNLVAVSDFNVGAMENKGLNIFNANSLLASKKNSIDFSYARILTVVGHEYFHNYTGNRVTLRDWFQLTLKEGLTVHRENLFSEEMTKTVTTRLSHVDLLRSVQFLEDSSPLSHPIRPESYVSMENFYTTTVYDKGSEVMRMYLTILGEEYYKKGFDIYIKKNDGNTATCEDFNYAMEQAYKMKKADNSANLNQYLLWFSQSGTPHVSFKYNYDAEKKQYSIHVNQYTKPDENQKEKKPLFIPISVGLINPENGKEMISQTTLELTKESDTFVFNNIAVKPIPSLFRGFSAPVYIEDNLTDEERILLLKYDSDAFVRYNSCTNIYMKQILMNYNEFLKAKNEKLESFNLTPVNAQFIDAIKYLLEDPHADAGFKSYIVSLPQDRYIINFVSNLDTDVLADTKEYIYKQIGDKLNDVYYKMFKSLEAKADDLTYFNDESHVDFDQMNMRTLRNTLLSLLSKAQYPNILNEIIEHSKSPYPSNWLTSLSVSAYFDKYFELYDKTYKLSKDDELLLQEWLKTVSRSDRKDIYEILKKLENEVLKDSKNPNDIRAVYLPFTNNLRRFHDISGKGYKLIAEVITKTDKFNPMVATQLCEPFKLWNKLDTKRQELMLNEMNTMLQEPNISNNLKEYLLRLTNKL

This assay has as its target Aminopeptidase N (Plasmodium falciparum (isolate 3D7)) (UniProt O96935). In words: malaria alanyl aminopeptidase activity blockers – biochemical, fluorogenic H-Leu-NHMec substrate, 1536-well (AID 1445).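 Also: plate controls were DMSO full reaction for no effect and no enzyme background for full effect.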 The conditions noted are these: recombinant M1AAP, H-Leu-NHMec fluorogenic kinetic assay; at 30 µM, stronger effect = higher value unless noted.
For the compound `COc1cc(C=C2C(=O)c3ccccc3C2=O)ccc1O`, the inhibition is 12.8% (inactive). With `Cc1ccc(-c2cc(C(=O)O)n[nH]2)o1` the figure was 5.31% (inactive). With `Cc1c(O)c(CN2CCCC2)cc2c1oc(=O)c1ccccc12` the figure was 11.4% (inactive); with `C/C(=N\NC(=S)NC1CCCCC1)c1ccc(O)cc1`, -1.69% (inactive); with `CC1(CC(=O)N/N=C/c2cc3c(cc2Br)OCO3)OCCO1`, 9.79% (inactive). With `CC(=O)N1CCN(C(C)=O)C1c1ccccc1` the figure was 4.82% (inactive). As for `Cc1cccc(NC(=O)NCc2ccc3c(c2)OCO3)c1C`, the inhibition is -4.45% (inactive). With `CN1CCc2c(sc(NC(=O)c3ccc(S(=O)(=O)N4CCc5ccccc54)cc3)c2C(N)=O)C1` the figure was 5.03% (inactive). With `C=CCc1cccc2cc(C(=O)NNC(=O)c3ccncc3)c(=O)oc12` the figure was 20.9% (inactive); with `C/C(=N\NC(=O)c1ccc(Br)cc1)C1C(=O)c2ccccc2C1=O`, 39.9% (inactive); with `CC(=O)Nc1cc2c(cc1[N+](=O)[O-])OCCO2`, 6.17% (inactive). With `Cc1ccc(CCNS(=O)(=O)c2cnc[nH]2)cc1` the figure was 1.38% (inactive); with `CC(C)(C)c1ccc(SCCc2ccccn2)cc1`, 0.53% (inactive); with `Cc1ccc(CSc2nc3sc(C)c(C)c3c(=O)n2Cc2ccco2)cc1`, 9.77% (inactive).

On to `CCOc1[nH]n(-c2ccccc2)c(=O)c1C=Nc1ccccc1`, for which the inhibition was 7.67% (inactive). As to `N/C(=N\OC(=O)CCCOc1ccccc1)c1ccc(Br)cc1`, the inhibition was 5.3% (inactive).

As to `Cc1c(C)c2cc(Cl)c(O)c(CN3CCCCC3)c2oc1=O`, the inhibition was 36% (inactive).

Consider `O=C(O)CCC(=O)Nc1nc2ccccc2s1`, for which the inhibition was 1.12% (inactive). With `Cc1ccc(Nc2cc(-n3nc(C)cc3C)ncn2)c(C)c1` the figure was -27.3% (inactive); with `O=C(c1c(Cl)cccc1Cl)N1CCCCCC1`, 4.43% (inactive); with `O=C(Nc1ccccc1N1CCOCC1)c1cccnc1`, -1.63% (inactive). For the compound `COCCCNC(=O)c1cc2c(=O)n3cccc(C)c3nc2n(C(C)C)c1=N`, the inhibition is 21.8% (inactive). With `O=C(CSc1nnc(CCCN2C(=O)c3cccc4cccc(c34)C2=O)n1-c1ccccc1)NCCCO` the figure was 13.2% (inactive). As for `Cc1ccc(/C=N/N=C2\SCC(=O)N2CC2CC2)cc1`, the figure is 3.09% (inactive). On to `COc1cccc(-n2cc(CN(C)Cc3nc(Cc4ccccc4)no3)cn2)c1`, for which the inhibition is 0.62% (inactive). With `CCOc1ccccc1Nc1nnc(SCC(=O)Nc2ccc3[nH]c(=O)[nH]c3c2)s1` the figure was 1.06% (inactive).

On to `O=C(c1cccs1)c1ccc(-c2cccs2)s1`, for which the inhibition was 15.2% (inactive). Turning to `CC(=O)Nc1ccc(S(=O)(=O)Oc2ccc(/C=N/N=C3/NC(=O)C(CC(=O)O)S3)cc2)cc1` (stereo not drawn), the inhibition was 10.6% (inactive). As for `CCOc1ccccc1C1C(C(=O)OC)=C(N)OC2=C1C(=O)CCC2` (stereo not drawn), the figure is 3.31% (inactive). As to `CCOc1ccc2nc(NC(=O)CSc3ccccc3)sc2c1`, the inhibition is 8.9% (inactive).

For `COc1cc(/C=C/C(=O)O)cc(S(=O)(=O)N2CCc3ccccc32)c1OC`, the inhibition is 7.41% (inactive). As for `Cc1ccc(OCC(=O)Nc2ccccc2-c2ccccc2NC(=O)COc2ccc(C)cc2)cc1`, the figure is 3.53% (inactive); as for `O=C(N/N=C/c1ccccc1Cl)c1[nH]c2ccc(Br)cc2c1-c1ccccc1`, -5.79% (inactive). As for `CP(C)(=O)CCP(=O)(c1ccccc1)c1ccccc1`, the figure is 2.48% (inactive).

For `Oc1ccc(Cl)cc1C=Nc1ccccc1Br`, the inhibition was 1.39% (inactive). On to `Cc1cccc(NC(=O)CN2C(=O)COc3ccc(Cl)cc32)c1C`, for which the inhibition is 0.78% (inactive).

`CCC(=O)N1CCN(C(C)=O)C1c1ccccc1` (stereo not drawn): the inhibition is -1.61% (inactive). As for `CCOC(=O)C1CCN(C(=O)COc2ccc(N(C)S(=O)(=O)c3ccc(OCC)cc3)cc2)CC1`, the figure is -2.18% (inactive). With `CC(C)Oc1ccc2c3c(c(=O)oc2c1)CCC3` the figure was 3.02% (inactive).

As to `CCN1C(=O)/C(=C2\SC(=S)N(CC3CCCO3)C2=O)c2ccccc21` (stereo not drawn), the inhibition was 2.68% (inactive). As for `N#CC(C#N)=C1C=CC=CN1/C(=C\c1ccco1)C(=O)c1ccc(-c2ccccc2)cc1`, the figure is 18.3% (inactive); as for `CC(C)c1cc(C(=O)Nc2sc3c(c2C#N)CCC3)no1`, 20.6% (inactive). With `CCn1cnc2c1c(=O)n(CC(=O)Nc1cc(C)on1)c(=O)n2Cc1ccccc1` the figure was -3% (inactive). For the compound `O=C(O)Cc1sc(-c2cccnc2)nc1-c1ccc(Br)cc1`, the inhibition is 9.14% (inactive). As for `O=C(COc1ccc(Cl)cc1)NNC(=O)c1cccnc1`, the figure is 3.11% (inactive).

Regarding `COC(=O)c1c(NC(NC(=O)c2ccccc2)(C(F)(F)F)C(F)(F)F)sc2c1CCN(C)C2`, the inhibition was 2.95% (inactive).

With `Cc1ccc(N2/C(=N/c3nc(C)cc(C)n3)NC(=O)CC2C(=O)O)cc1` (stereo not drawn), the inhibition is -5.89% (inactive). Consider `CC1(C)CC(CCC(=O)NC(=S)Nc2ccccc2Cl)C(=O)O1` (stereo not drawn), for which the inhibition is 8.14% (inactive). As for `O=C(c1cccnc1)N1CCN(c2ccccc2Cl)CC1`, the figure is -11.5% (inactive); as for `Cc1ccccc1NC(=O)c1ccc(S(=O)(=O)N(C)C)cc1`, 0.67% (inactive). As for `O=C(NCc1cccs1)C1CCN(S(=O)(=O)c2ccc3c(c2)OCCO3)CC1`, the figure is 23.4% (active); as for `O=S(=O)(Nc1cc(Sc2ncn[nH]2)c(O)c2ccccc12)c1ccccc1`, 13.5% (inactive).

For `CC(=O)NC(Cc1c[nH]c2ccccc12)C(=O)N/N=C/c1ccccc1` (stereo not drawn), the inhibition was 2.78% (inactive). In the case of `CCOC(=O)c1c(NC(=O)CSc2nnc(-c3ccccc3)n2CC)sc(C(C)=O)c1C`, the inhibition is 5.61% (inactive).

For `COc1ccc(/C=C2/C(=N)N3C(=NC2=O)Sc2cc(S(C)(=O)=O)ccc23)cc1OC`, the inhibition was 4.37% (inactive). `O=C(Cn1nc2ccccc2n1)N/N=C/c1cc([N+](=O)[O-])ccc1O`: the inhibition is 37.9% (inactive). As to `COCc1cc(C)n(CC(=O)Nc2ccc(Cl)cc2Cl)c(=O)c1C#N`, the inhibition is 10.9% (inactive).

In the case of `Cc1ccc2nc(-c3ccc(N)cc3)sc2c1`, the inhibition is 3.99% (inactive).

Consider `COCCNC(=O)c1cc2c(=O)n3cccc(C)c3nc2n(Cc2ccncc2)c1=N`, for which the inhibition was 30.2% (inactive). Take `Nc1ccc(-c2ccc(C(=O)O)s2)cn1`: the inhibition was 28.6% (inactive). Take `O=C(Cn1nc(Cl)nc1Cl)Nc1ccccc1`: the inhibition was 0.91% (inactive). For `COc1ccc(NC(=O)c2ccc3c(SCC(=O)O)c4c(nc3c2)CCCC4)cc1Cl`, the inhibition is 6.4% (inactive). With `COc1ccc(/C=C/C(=O)NC(=S)NNC(=O)c2cccnc2)cc1`, the inhibition was -8.48% (inactive).

As a reminder, the inhibition is the relative decrease from the control value, in per cent.

(Values after PubChem BioAssay AID1445 (SRMLSC, 2008).)
